Shown are actives, neighbours in structure and some others; about 1.1% of the full set was active somewhere.
MOR-DOR inv ag: mu-delta opioid heterodimer inverse agonism. cell-based MOR-DOR heterodimer luminescence. inhibition, % at 9.3 µM. P35372+P41143. actives 0.21% (n = 340,000); in the data active means inhibition above about 22%, passing the limit was not always enough;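 further: 0% = cells with DMSO and 100% = wells without cells with DMSO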
HTR5A ag ctr: activates human HTR5A in OPRM1-OPRD1 agonist counter-screen; P47898; HTR5A agonist assay, luminescence, cell-based; activation, % at 9.3 µM; actives 0.61% (n = 340,000); AID 504692; in the data active means activation mostly above about 9.5%, no sharp cut-off; inactive means mostly below about 7.6%;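 further: 0% = cells with vehicle only and 100% = reference agonist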
Target sequence (P47898 whole entry, looked up): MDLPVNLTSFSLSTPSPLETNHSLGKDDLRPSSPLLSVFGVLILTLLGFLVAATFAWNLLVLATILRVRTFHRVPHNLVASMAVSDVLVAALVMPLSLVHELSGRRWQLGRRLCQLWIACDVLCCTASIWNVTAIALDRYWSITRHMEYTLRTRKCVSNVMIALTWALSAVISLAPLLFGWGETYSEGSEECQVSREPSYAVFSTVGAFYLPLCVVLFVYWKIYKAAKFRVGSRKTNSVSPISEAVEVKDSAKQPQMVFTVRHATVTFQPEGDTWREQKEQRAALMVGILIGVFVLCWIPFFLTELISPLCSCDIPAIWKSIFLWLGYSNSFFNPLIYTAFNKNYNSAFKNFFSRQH
HTR5A inv ctr: HTR5A inverse agonism, opioid heterodimer counter-screen | AID 504634 | HTR5A cell line, luminescence | inhibition, % at 9.3 µM | actives 0.083% (n = 340,000); in the data active means inhibition mostly above about 23%, no sharp cut-off; inactive means mostly below about 18%;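 further: 0% = cells with DMSO and 100% = no-cell wells with DMSO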
OPRM1-OPRD1 ag: agonists of human mu-delta opioid receptor heterodimerization; P35372+P41143; cells, OPRM1-OPRD1 heterodimerization, luminescence; activation, % at 9.3 µM; actives 0.3% (n = 340,000); in the data active means activation above about 18%;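 further: 0% = vehicle-treated cells and 100% = reference agonist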
* = called active by the depositor.

SMILES	MOR-DOR inv ag	HTR5A ag ctr	HTR5A inv ctr	OPRM1-OPRD1 ag
Cc1cc(CC(=O)O)n(C)c1C(=O)c1ccc(Cl)cc1	13	9.7*	-40	-2
COc1ccc(NC(=O)COc2cccc3c2CCN(C)C3=O)c(OC)c1	17	0	10	-3
FC(F)Oc1ccc(/C=N/n2c(Cc3ccc(Br)cc3)n[nH]c2=S)cc1	-56	-4	12	11
N#C/C(=C/Nc1ccccc1F)S(=O)(=O)c1ccc(Cl)cc1	11	3	-10	-2
O=S(=O)(c1ccc2c(c1)C(O)c1ccccc1CC2)C(F)(F)F (stereo not given)	-39	13*	-32	7
CCCCOc1cccc(C2C(C(=O)c3ccc(C)o3)=C(O)C(=O)N2Cc2ccco2)c1 (stereo not given)	6	13*	-47	-1
CC1CCN(S(=O)(=O)c2ccc(NC(=O)Cn3nnc(-c4ccccc4)n3)cc2)CC1	-168	16*	-42	31*
COc1cc2c(cc1OC)C1(CCCC1)CNC2c1cccc([N+](=O)[O-])c1 (stereo not given)	35*	-13	38*	-7
CCOC(=O)C1(CC2CC2)CCN(Cc2cn[nH]c2-c2cccc(F)c2)CC1	-111	-3	-5	16
Cn1ccnc1SCC(=O)Nc1cccc(C(F)(F)F)c1	4	0	3	-1
CCC(NC(=O)Nc1nnc(C(F)(F)F)s1)(C(F)(F)F)C(F)(F)F	-14	12*	-37	2
Cc1cccc(C)c1NC(=O)COC(=O)/C=C/c1ccc(S(=O)(=O)N2CCOCC2)cc1	17	-2	6	-5
O=C(CSC1=NCCS1)c1ccc(Cl)cc1	-13	11*	-30	2
Nc1ccc(N(CCO)CCO)cc1	-17	12*	-34	4
COc1ccc2c(c1)CC/C(=C/c1ccncc1)C2=O	2	-3	-23	0
COc1ccccc1N1CCN(C(=O)c2cc3c(s2)CCCCC3)CC1	-8	10*	-19	2
COc1ccc(NC(=O)COc2cccc3c2OC(C)(C)C3)c(OC)c1	3	13*	-52	0
c1ccc2[nH]c(-c3cnco3)cc2c1	10	0	0	-2
CC(C(=O)OCC(=O)c1ccc(Br)cc1)N1C(=O)C2C3C=CC(C3)C2C1=O (stereo not given)	12	8	-23	-2
CCCNCC1C(Oc2ccc(Cl)cc2Cl)C(=O)N1c1cccc(C)c1C (stereo not given)	-63	4	-12	12
CNC(=S)NCCN1CCOCC1	7	13*	14	-1
Cc1ccc(NC(=S)Nc2ccc(Br)cc2)cc1	-34	13*	-35	6
CCC(C)[C@H](NC(=O)N1CC(=O)Nc2ccccc21)C(=O)N1CCC(C(=O)O)CC1 (stereo not given in full)	5	-1	3	-1
CC(C)c1ccc(NC(=O)CNCC(c2ccccc2)N(C)C)cc1 (stereo not given)	-1	-6	-1	0
CC1(C)COCN1C(=O)c1ccc(C#N)cc1	19	5	-20	-4
SMILES	MOR-DOR inv ag	HTR5A ag ctr	HTR5A inv ctr	OPRM1-OPRD1 ag
Cc1ccc(C(C)C)c(OCC(O)CN(C)Cc2ccccc2)c1 (stereo not given)	-25	12*	-44	6
CCOC(=O)Cn1nc(C)n(-c2ccc(F)cc2)c1=O	-10	-4	11	2
CCn1cc(CNC(=O)C2CCC(=O)N(C3CCCCCC3)C2)cn1 (stereo not given)	6	2	5	-1
CCn1cc(CNC(=O)c2cc(-c3cc(OC)ccc3OC)nc3ccccc23)c(C)n1	3	3	1	-1
CCc1nnc(NC(=O)c2nc(S(=O)(=O)Cc3cccc(C)c3)ncc2Cl)s1	-6	9.1*	-34	1
Fc1cccc(CCN2CCNC[C@@H]2CC2CCCCC2)c1	-10	-5	-13	2
CC(=O)Nc1ccc(NC(=O)COC(=O)c2ccc([N+](=O)[O-])o2)cc1	-47	13*	-48	9
O=C(CCCC(=O)c1ccc(O)cc1)c1ccc(O)cc1	7	3	4	-1
COc1cccc(-c2csc(N3CCN(C(=S)Nc4ccc(Cl)cc4)CC3)n2)c1	-13	12	-32	2
CCOCCCNC(=O)/C(C#N)=C/c1ccc(Cl)c([N+](=O)[O-])c1	-22	-3	5	4
Cc1c(OCC(=O)NCc2ccncc2)ccc2c3c(c(=O)oc12)CCC3	20	12*	-46	-4

Compound activity: PubChem BioAssay, The Scripps Research Institute Molecular Screening Center
